Test results from PubChem BioAssay AID624035 (The Scripps Research Institute Molecular Screening Center, 2012).
A number with no mark means an inactive call.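 The calls were made as follows: active = compounds cutting enzyme signal by half at 10000 nM or lower, the printed EC50; inactive = the rest.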

Assay: fluorescent interference in IDE FRET1 assay, late-stage follow-up, artefact control for IDE activator project, biochemical, fluorogenic FRET1 peptide substrate (AID 624035)
Details: recombinant IDE, FRET1 substrate fluorescence, artifact counterscreen
For `C/C(CC(=O)Nc1ccc(N(C)C)cc1)=N\NC(=O)c1ccncc1`, the EC50 was > 10 µM. With `CCN1CCN(C2=CC3=CC(=C(C#N)C#N)CCC3CC2)CC1` (stereo not drawn) the EC50 was > 10 µM. For `CCN(CC)C1=CC2=CC(=C(C#N)C#N)CCC2CC1` (stereo not drawn), the EC50 was > 10 µM. In the case of `N#CC(C#N)=C1C=C2C=C(N3CCCCCC3)CCC2CC1` (stereo not drawn), the EC50 is reported as > 10 µM. For `N#CC(C#N)=C1C=C2C=C(N3CCOCC3)CCC2CC1` (stereo not drawn), the EC50 was > 10 µM. In the case of `CN(C)/C=C1\C=C2C(=O)c3ccccc3N2C1=O`, the EC50 is reported as > 10 µM. For `CCCCN(C)C1=CC2=CC(=C(C#N)C#N)CCC2CC1` (stereo not drawn), the EC50 was > 10 µM. With `O=c1ccc2c(-c3ccccc3)c3ccc(O)cc3oc-2c1` the EC50 was > 10 µM.
